Screens: PubChem BioAssay, several laboratories
Sampled rows, rich in hits. Any-hit rate of the full collection: about 3.2%.
DSG3 Ab inh – human desmoglein-3 autoantibody binding inhibition; P32926; DSG3-coupled beads, scFv-anti-DSG3-GFP binding, flow cytometry; stronger effect = lower value; binding (percent of control), % at 10 µM; actives 0.48% (n = 310,000); AID 588358;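 active = binding more than 3 SD below its plate's average and above zero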;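 also: hits lower antibody fragment binding to DSG3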
Target sequence (P32926 whole entry, looked up, the tested form may be a part): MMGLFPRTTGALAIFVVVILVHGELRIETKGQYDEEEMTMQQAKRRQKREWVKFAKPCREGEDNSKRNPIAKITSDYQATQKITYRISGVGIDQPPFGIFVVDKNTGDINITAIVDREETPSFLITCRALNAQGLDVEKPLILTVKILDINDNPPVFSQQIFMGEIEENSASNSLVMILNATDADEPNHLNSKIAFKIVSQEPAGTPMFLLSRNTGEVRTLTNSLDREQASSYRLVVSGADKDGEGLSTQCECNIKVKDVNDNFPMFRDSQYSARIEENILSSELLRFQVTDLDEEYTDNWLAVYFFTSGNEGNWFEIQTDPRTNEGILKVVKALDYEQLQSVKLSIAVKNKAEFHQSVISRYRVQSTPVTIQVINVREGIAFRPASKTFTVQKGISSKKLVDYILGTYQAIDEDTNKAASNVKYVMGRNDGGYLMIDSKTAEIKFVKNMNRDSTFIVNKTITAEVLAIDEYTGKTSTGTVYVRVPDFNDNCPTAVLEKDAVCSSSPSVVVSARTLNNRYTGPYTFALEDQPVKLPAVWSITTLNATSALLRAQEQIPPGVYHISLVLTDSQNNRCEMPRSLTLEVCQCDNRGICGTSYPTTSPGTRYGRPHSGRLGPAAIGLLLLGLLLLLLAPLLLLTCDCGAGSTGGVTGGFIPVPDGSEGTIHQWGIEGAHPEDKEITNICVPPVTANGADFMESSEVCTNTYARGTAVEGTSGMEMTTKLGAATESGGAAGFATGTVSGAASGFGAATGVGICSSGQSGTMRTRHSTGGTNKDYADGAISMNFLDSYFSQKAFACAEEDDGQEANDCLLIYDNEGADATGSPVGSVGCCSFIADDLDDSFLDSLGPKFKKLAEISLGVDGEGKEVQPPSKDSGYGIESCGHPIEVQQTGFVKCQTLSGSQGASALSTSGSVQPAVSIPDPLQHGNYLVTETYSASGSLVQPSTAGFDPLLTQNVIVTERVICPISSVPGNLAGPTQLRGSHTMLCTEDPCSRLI
DAGLB inh – blocks human DAGLB lipase activity. AID 504411. HEK293T DAGLB membrane lysate, EnzChek fluorogenic substrate. Q8NCG7. actives 0.059% (n = 340,000). inhibition, % at 5.17 µM; in the data active = inhibition above about 34%;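 also: 0% = enzyme with vehicle and 100% = wells lacking enzyme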
NadD block – inhibitors of Staphylococcus aureus NadD; purified NadD enzyme, colorimetric absorbance read-out; inhibition, % at 20 µM; actives 0.78% (n = 360,000); in the data active = inhibition above about 26%
MsrA inhibitor – bovine MsrA inhibition. purified bovine MsrA, absorbance read-out. AID 651718. actives 0.75% (n = 360,000). inhibition, % at 15.5 µM; in the data active = inhibition above about 4.5%;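 also: 0% = vehicle wells with enzyme and 100% = reference inhibitor wells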
bovine MsrA act – activates bovine MsrA enzyme; purified bovine MsrA, absorbance read-out; activation, % at 10.6 µM; actives 0.3% (n = 360,000); AID 602163; in the data active = activation above about 7.5%;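 also: 0% = vehicle and 100% = reference activator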
rCAG binder – r(CAG) repeat RNA binding; TO-PRO-1 dye displacement fluorescence; inhibition, % at 3 µM; actives 1.3% (n = 370,000); AID 651821;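 active = inhibition above the plate cutoff, the mean of all test compounds on that plate plus 3 SD, cut at about 35% in these data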;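 also: 0% = DMSO alone and 100% = 100 µM mitoxantrone as full dye displacement; higher means more dye released from RNA so lower well fluorescence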
Active calls of the source: *; x = no result shown.

SMILES	DSG3 Ab inh	DAGLB inh	NadD block	MsrA inhibitor	bovine MsrA act	rCAG binder
COC(=O)c1ccc(NC(=O)C2CC(=O)N(c3ccc(C)cc3)C2)cc1 (stereo not drawn)	-25*	1	-2	0	-3	-6
O=c1c2ccccc2sn1-c1ccc(S(=O)(=O)N2CCCC2)cc1	62*	1	22	-2	6	9
N#Cc1nccnc1S(=O)(=O)c1cccs1	114	x	x	3	x	-2
CCC1CCCCN1S(=O)(=O)c1ccc(C(=O)Nc2nnc(-c3ccccc3Cl)o2)cc1 (stereo not drawn)	x	0	42*	x	-4	x
CCCC(=O)OC12CCCN(C1)/C(=C/c1cccc(OC)c1)C2 (stereo not drawn)	x	x	x	x	x	-4
CCCCOCCCNC(=O)C[C@H]1C[C@@]2(C(=O)OC)C(=C[C@H](C(C)C)O[C@@H]2C2CC2)N(CCc2ccc(OC)c(OC)c2)C1=O	x	x	x	x	x	-1
CNc1nc(-c2ccccc2)[n+](-c2ccc(C)cc2)s1	1.4*	0	8	-1	-3	2
O=C(Nc1ccccc1)c1ccccc1NS(=O)(=O)c1ccc(Cl)s1	126	11	-10	3	1	60*
O=C(C1CCN(c2ncnc3c2sc2cccc(F)c23)CC1)N1CCN(C(=O)C2CCCO2)CC1 (stereo not drawn)	x	x	x	x	x	7
Cc1ccccc1Cn1cc(CN2[C@H](CC(C)C)COc3cc(Br)ccc3S2(=O)=O)nn1	x	x	x	x	x	3
Cc1ccc(-c2c3c(nc4sc(C(N)=O)c(N)c24)CCCC3)o1	101	3	3	1	-9	10
NC(=O)[C@@H]1CCCN1C(=O)[C@@H](Cc1ccccc1)NC(=O)[C@H]1O[C@@H](n2ccc(N)nc2=O)[C@H](O)[C@@H]1O	x	x	x	0	x	2
Cc1ccc(NC(=O)c2c3c(nc4ccccc24)CCC3)cc1S(=O)(=O)N(C)C	45*	3	19	2	-3	23
Nn1c(SCc2ccc([N+](=O)[O-])cc2)nnc1-c1cc(-c2ccccc2)n[nH]1	x	x	x	x	x	10
CCOC(=O)N1CCC(n2c(SCC(=O)c3ccccc3)nc3ccsc3c2=O)CC1	85*	3	-2	-1	-10	1
COc1cc(C2C3=C(CCCC3=O)Nc3[nH]n(-c4ccccc4)c(=O)c32)ccc1OC(C)=O (stereo not drawn)	100	3	-4	4.6*	-4	17
CCCCN(C)C(=O)c1ccc2c(c1)NC(=O)C(C)(C)O2	x	x	x	x	x	-1
Cn1nc(CC(=O)Nc2ccc(N3CCN(C(=O)OC(C)(C)C)CC3)cc2)c2ccccc2c1=O	86*	1	-5	0	-8	2
O=C(/C=C/c1ccco1)NC(=S)Nc1nc(-c2ccc(Cl)cc2)cs1	91	1	24	1	-2	15
O=c1cc(-c2ccc(O)cc2)oc2c(-c3c(O)cc(O)c4c(=O)cc(-c5ccc(O)cc5)oc34)c(O)cc(O)c12	105	7	19	2	-6	94*
CCOC(=O)N1CCN(C(=O)C[C@@H]2C[C@@]3(C(=O)OCC)CCCC=C3N(CCC3=CCCCC3)C2=O)CC1	x	x	x	0	x	1
Cc1ccc(NC(=S)N/N=C/c2c(C)[nH]c3ccccc23)cc1	176	-2	14	2	-5	30
COc1ccc(OC)c(/C=N\NC(=O)CC(=O)NCCc2ccccc2)c1	98	0	-5	2	-6	-2
CC(=O)Nc1ccc(NC(=O)CSc2nnc(NC(=O)C3CC(=O)N(c4ccccc4)C3)s2)cc1 (stereo not drawn)	x	1	2	0	-1	8
C[C@@H]1OC(C2CCCCC2)N(C)[C@H]2C[C@H]3c4[nH]c5ccccc5c4CCN3C[C@@H]12 (stereo partly drawn)	x	x	-7	0	-2	11
SMILES	DSG3 Ab inh	DAGLB inh	NadD block	MsrA inhibitor	bovine MsrA act	rCAG binder
CCOc1ncccc1C(=O)Nc1ccccc1C(=O)NCc1ccc2c(c1)OCO2	x	-4	1	0	-5	2
CCN(CC)S(=O)(=O)c1cccc(C(=O)N/N=C/c2ccc(N3CCOCC3)cc2)c1	108	-3	-2	3	-8	-1
CCn1c(Cc2cccs2)nnc1SCC(=O)Nc1ccc(Cl)cc1C	x	x	x	x	x	0
Cc1ccc(S(=O)(=O)N2CCN(C(=O)/C=C/c3ccco3)CC2)cc1	100	1	-4	0	1	2
O=C(CN1CCN(S(=O)(=O)c2ccc(Br)s2)CC1)NCC1CCCCC1	95	-1	0	0	-8	1
CC(=O)c1ccc(N2CCN(C(=O)c3ccc4c(=O)n(-c5ccccc5)c(=O)[nH]c4c3)CC2)cc1	102	1	11	4.6*	-9	7
COc1cc(C(=O)Nc2nnc(C)s2)c([N+](=O)[O-])cc1OC	85*	1	-5	1	-2	3
Cc1cc2cc(C(c3nnnn3CC3CCCO3)N3CCCc4ccccc43)c(=O)[nH]c2cc1C (stereo not drawn)	105	0	9	4.6*	-2	1
O=C(Cc1ccccc1)NCc1n[nH]c(=S)n1-c1ccccc1	12*	-1	-6	-1	-4	-2
COc1cc2c(cc1OC)C(C)N(C(=O)/C=C/c1cc(OC)c(OC)c(OC)c1)CC2 (stereo not drawn)	82*	0	-2	-1	-6	-8
COc1cc(/C=N/Nc2nncn2/N=C/c2ccc(O)c(OC)c2)ccc1O	103	0	-3	4.6*	5	-3
Cc1ccc(/C=C2\CCC3=C2OC(N)=C(C#N)C3c2ccc(C)cc2)cc1 (stereo not drawn)	359	-90	46*	x	-2	x
CN1C(=C2C(=O)OC(C)(C)OC2=O)Sc2ccccc21	96	-2	-2	4.8*	-4	-1
Cc1cccc(NC(=O)Cn2c(O)c(N=NC(=O)c3ccccc3O)c3ccccc32)c1	101	19	35*	0	-3	12
O=C(Nc1ccc(NC(=O)c2cc([N+](=O)[O-])ccc2N2CCOCC2)cc1)c1cccs1	95	3	5	4.6*	-5	17
COC(=O)[C@]12C[C@H](CC(=O)NCCC(C)C)C(=O)N(Cc3ccc4c(c3)OCO4)C1=C[C@H](C(C)C)O[C@@H]2C1CC1	x	x	x	x	x	1
O=S1(=O)c2ccc(N3CC[C@@H](O)C3)cc2O[C@H]2CCN1C2	x	x	x	x	x	8
Cc1ccc(-c2nc3ccccc3s2)cc1NC(=O)c1cc(-n2cnnc2)ccc1Cl	76*	3	-2	-1	0	5
Cc1c(Cc2ccccc2)sc(/N=C/c2c(O)ccc3ccccc23)c1C(N)=O	110	6	36*	x	-1	x
CCCn1c(CNS(=O)(=O)c2ccc(C)cc2)nc2ccccc21	66*	2	0	1	2	-1
CCn1c(SCC(=O)Nc2ccc(C(C)C)cc2)nnc1-c1ccc(C(C)(C)C)cc1	x	x	x	x	x	0
Nc1ccc(CCn2ccnc2)cc1	92	-2	34*	0	-3	-2
CCOC(=O)c1sc(NS(=O)(=O)c2ccc(F)cc2)nc1C	103	3	-2	2	-1	15
C/C(=N/NC(=O)CSc1nnc(-c2ccccc2)n1-c1ccc(Cl)cc1)c1cccc(O)c1	x	x	x	x	x	3
COc1ccc(Cc2nnc(N=Nc3c(O)[nH]c4ccc(Br)cc34)[nH]c2=O)cc1	93	-1	38*	-2	-12	14
COc1ccccc1/C=c1\sc2nc(-c3ccccc3OC)nn2c1=O	92	1	13	0	-6	28
